MgrA DNA FP: S. aureus MgrA activity modulators, primary screen, biochemical, S. aureus Newman, fluorescence polarization; inhibition, % (test concentration not listed); 84,000 compounds, 0.13% hits; AID 602314, 2012; MgrA-DNA binding; in the data active = inhibition above about 30%, passing the limit was not always enough;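 note: 0% = protein plus DNA without compound and 100% = DNA alone without protein; higher means less MgrA bound to DNA so lower polarization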
* hit, by the source's call. The full list was thinned out, with hits kept by preference.

How did COc1ccc(-n2c(C)cc(/C=C3/C(=O)NC(=O)N(Cc4ccco4)C3=O)c2C)cc1 do in these assays?
MgrA DNA FP: 7.0

Results for CN[C@@H]1CC2OC(C)([C@@H]1OC)n1c3ccccc3c3c4c(c5c6ccccc6n2c5c31)C(=O)NC4 (some centres not stated) ?
MgrA DNA FP: -1.1

Results for Cc1nc2c(Br)cc(Br)cc2c(=O)n1-c1ccc(Cl)c(Cl)c1 ?
MgrA DNA FP: 4.6

How did S=c1[nH]nc(CCN2CCN(c3ccc(Cl)cc3)CC2)n1-c1ccccc1 do in these assays?
MgrA DNA FP: 2.6

What do the screens show for `CO[C@@H]1C=C2CCN(C)[C@@H]2C2c3cc4c(cc3C(=O)OC21)OCO4` (some centres not stated)?
MgrA DNA FP: -0.5

What do the screens show for `O=[N+]([O-])c1ccc(N2CCCC2)c2nonc12`?
MgrA DNA FP: 52.2*

Results for COC(=O)C1=CN2C(C=C1)C(C(=O)OC)(C(=O)OC)[C@@H](c1cccnc1)[C@@H]2C#N (some centres not stated) ?
MgrA DNA FP: 51.8*

What do the screens show for `CCN1CCC(N2CCCCC2)CC1`?
MgrA DNA FP: -3.2

Results for CCO/N=C(\C)c1ccc(C)nc1 ?
MgrA DNA FP: -0.9

Results for CCN1C(=O)NC(=O)/C(=C\c2cn(CC(=O)N3CCCCC3C)c3ccccc23)C1=O (configuration not stated) ?
MgrA DNA FP: 14.6

Results for O=[N+]([O-])c1ccc(N2CCCCC2)c2nonc12 ?
MgrA DNA FP: 15.8

Results for OCCCNc1c2c(nc3ccccc13)CCCC2 ?
MgrA DNA FP: 8.1

What do the screens show for `CSc1ncccc1C1=N/C(=C\c2ccc(C)cc2)C(=O)O1`?
MgrA DNA FP: 0.6

Results for CCOC(=O)C1CCN(/C=C2/C(=O)NC(=O)N(Cc3ccco3)C2=O)CC1 ?
MgrA DNA FP: 29.2*

Results for COc1ccc(C(O)(C(=O)O)c2ccccc2)cc1 (configuration not stated) ?
MgrA DNA FP: -6.2
